Unmarked numbers belong to inactive results. Inconclusive results are not listed. Where a call stands in place of a potency, no number is given. Calls of active or inactive are those of the source. Unless noted, the call rests on the fitted dose curve; in most records, active means well fitted curve in the direction sought with a large enough effect; inconclusive means small, poorly fitted or top-dose-only effect, or another doubt; inactive means no such curve, though single readings can be large; an effect the other way counts as inactive or inconclusive.
What was measured:
[1] = qHTS for Inhibitors of Plasmodium falciparum (7G8) proliferation (AID 504316); further: nearly all actives have a fitted effect of over 65% in size; further: potency means the concentration at half of the fitted maximal effect; on activity change, negative = inhibition: series mostly up to about 6.7 µM
Outline: (§1)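 Erythrocytes infected with P. falciparum line (0.3% parasitemia, 2.5% hematocrit final) incubated with compounds 72 h at 37 °C, 5% CO2; SYBR Green lysis buffer added, fluorescence read next day. Normalized to 0.29 uM artemisinin and DMSO.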

[2] = qHTS for Inhibitors of Plasmodium falciparum (CP250) proliferation (AID 504320); further: potency means the concentration at half of the fitted maximal effect
Outline: as §1

[3] = biological target: Atrial natriuretic peptide receptor 1 (Homo sapiens) (UniProt P16066); assay: Natriuretic polypeptide receptor (hNpr1) antagonism - Pilot CMLD screen (AID 1347052; calls by dose curve;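 further: HEK293 cells with hNpr1 stimulated by hNppA peptide at 0.1 nM; cGMP level read as GloSensor luciferase luminescence after agonist stimulation; series mostly up to about 9.2 µM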)
Chain of Atrial natriuretic peptide receptor 1 (Homo sapiens) (P16066 whole entry, looked up): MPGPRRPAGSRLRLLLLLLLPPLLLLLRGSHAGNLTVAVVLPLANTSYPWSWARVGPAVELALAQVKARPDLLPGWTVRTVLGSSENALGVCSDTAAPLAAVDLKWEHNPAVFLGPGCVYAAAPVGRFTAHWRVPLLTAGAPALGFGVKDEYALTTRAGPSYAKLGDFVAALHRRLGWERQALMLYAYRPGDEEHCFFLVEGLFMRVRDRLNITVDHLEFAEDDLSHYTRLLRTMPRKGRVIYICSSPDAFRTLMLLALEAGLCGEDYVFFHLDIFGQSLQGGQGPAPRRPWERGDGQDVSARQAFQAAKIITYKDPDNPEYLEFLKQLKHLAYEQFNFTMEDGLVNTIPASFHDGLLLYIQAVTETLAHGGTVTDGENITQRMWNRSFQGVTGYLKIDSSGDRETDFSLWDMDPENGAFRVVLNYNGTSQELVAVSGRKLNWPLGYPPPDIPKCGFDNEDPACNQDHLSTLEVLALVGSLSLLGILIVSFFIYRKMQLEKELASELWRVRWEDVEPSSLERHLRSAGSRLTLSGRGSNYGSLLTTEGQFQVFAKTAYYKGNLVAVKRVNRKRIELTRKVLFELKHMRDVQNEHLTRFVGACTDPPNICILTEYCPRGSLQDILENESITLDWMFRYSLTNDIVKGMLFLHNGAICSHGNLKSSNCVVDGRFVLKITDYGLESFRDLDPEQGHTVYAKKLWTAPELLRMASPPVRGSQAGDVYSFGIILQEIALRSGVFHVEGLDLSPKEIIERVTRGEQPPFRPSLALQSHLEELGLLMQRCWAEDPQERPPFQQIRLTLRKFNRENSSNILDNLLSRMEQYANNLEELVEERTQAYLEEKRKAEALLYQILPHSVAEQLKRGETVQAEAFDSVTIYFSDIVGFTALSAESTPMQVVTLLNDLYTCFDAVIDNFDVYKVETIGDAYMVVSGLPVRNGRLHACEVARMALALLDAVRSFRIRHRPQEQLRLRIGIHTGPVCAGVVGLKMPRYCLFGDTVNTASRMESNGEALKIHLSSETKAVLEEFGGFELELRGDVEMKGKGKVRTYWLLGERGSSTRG

[4] = biological target: Cytochrome P450 3A4 (Homo sapiens) (UniProt P08684); assay: qHTS Assay for Inhibitors and Substrates of Cytochrome P450 3A4 (AID 884); further: potency means the concentration at half of the fitted maximal effect; nearly all actives have a fitted effect of over 50% in size
Chain of Cytochrome P450 3A4 (Homo sapiens) (P08684 whole entry, looked up): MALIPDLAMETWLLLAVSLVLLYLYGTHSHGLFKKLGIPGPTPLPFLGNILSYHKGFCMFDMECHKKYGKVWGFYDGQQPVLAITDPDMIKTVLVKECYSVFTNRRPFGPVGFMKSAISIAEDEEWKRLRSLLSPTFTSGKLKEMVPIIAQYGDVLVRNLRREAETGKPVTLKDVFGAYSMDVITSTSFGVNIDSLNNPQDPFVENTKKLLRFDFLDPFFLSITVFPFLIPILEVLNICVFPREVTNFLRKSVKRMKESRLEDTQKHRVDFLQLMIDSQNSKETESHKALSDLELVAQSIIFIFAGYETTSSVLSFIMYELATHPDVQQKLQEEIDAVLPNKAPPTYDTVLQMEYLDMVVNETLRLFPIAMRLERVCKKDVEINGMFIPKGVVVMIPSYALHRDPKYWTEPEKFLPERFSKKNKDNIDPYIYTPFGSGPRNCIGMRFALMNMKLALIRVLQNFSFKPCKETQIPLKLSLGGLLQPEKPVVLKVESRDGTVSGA
Outline: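 20 nM human CYP3A4 with 25 uM Luciferin-PPXE (at KM) in 200 mM KPO4, preincubated 10 min with compound; NADPH regeneration started a 60 min RT reaction. Luciferin detected by luminescence, normalized to 57 uM ketoconazole as full inhibition.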

[5] = biological target: Cytochrome P450 3A4 (Homo sapiens) (UniProt P08684); assay: qHTS Assay for Activators of Cytochrome P450 3A4 (AID 885); further: nearly all actives have a fitted effect of over 65% in size
Outline: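 20nM CYP3A4 + 25uM Luciferin-PPXE (=KM), 200mM KPO4; cpd 10 min RT; NADPH regen, 60 min RT; stop w/ detection buffer, 20 min; luminescence. Normalized to 57 uM ketoconazole.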

[6] = biological target: Cytochrome P450 2D6 (Homo sapiens) (UniProt P10635); assay: qHTS Assay for Inhibitors and Substrates of Cytochrome P450 2D6 (AID 891);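 further: luciferin methyl ether substrate demethylated by CYP2D6 with NADPH regeneration; nearly all actives have a fitted effect of over 60% in size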
Chain of Cytochrome P450 2D6 (Homo sapiens) (P10635 whole entry, looked up): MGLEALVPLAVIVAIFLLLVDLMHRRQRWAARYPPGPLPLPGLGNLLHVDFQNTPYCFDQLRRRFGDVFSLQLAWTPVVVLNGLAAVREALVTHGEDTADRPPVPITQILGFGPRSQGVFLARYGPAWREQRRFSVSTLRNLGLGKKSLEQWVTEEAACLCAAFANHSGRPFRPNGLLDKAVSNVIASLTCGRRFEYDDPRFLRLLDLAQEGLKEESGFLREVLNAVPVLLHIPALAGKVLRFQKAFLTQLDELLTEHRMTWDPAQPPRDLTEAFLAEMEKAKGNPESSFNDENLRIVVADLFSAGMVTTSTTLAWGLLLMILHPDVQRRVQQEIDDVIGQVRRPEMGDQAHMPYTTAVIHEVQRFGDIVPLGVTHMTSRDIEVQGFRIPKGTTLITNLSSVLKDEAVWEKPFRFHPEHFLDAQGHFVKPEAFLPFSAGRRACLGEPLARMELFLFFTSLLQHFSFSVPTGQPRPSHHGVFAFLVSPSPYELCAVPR
Outline: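 Human CYP2D6 (5 nM) with 30 uM Luciferin-ME EGE (at Km) in 100 mM KPO4, compound preincubated 10 min, then NADPH regeneration system for 60 min at room temperature. Luciferin read by luminescence; normalized to 1.43 uM quinidine.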

[7] = biological target: Cytochrome P450 2C19 (Homo sapiens) (UniProt P33261); assay: qHTS Assay for Inhibitors and Substrates of Cytochrome P450 2C19 (AID 899); further: nearly all actives have a fitted effect of over 60% in size
Chain of Cytochrome P450 2C19 (Homo sapiens) (P33261 whole entry, looked up): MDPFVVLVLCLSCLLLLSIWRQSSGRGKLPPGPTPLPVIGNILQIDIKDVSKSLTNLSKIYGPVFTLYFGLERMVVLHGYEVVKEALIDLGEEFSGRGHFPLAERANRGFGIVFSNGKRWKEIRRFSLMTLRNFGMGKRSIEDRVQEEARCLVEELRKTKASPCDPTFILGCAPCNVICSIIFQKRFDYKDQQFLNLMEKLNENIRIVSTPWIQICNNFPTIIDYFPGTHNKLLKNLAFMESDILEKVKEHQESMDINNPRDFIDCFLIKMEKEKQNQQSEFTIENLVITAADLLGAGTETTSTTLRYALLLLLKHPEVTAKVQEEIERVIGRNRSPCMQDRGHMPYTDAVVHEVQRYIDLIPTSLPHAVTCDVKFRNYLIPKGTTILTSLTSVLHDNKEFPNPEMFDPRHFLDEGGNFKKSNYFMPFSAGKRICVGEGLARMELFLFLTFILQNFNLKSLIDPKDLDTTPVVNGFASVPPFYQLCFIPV
Outline: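 5 nM human CYP2C19 with 10uM Luciferin-H EGE (at KM) in 50mM KPO4, compound preincubated 10 min at 37C, then NADPH regeneration for 60 min at 37C. Luciferin read by luminescence after detection reagent; normalized to 57uM ketoconazole as full inhibition.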

[8] = qHTS for Inhibitors of Plasmodium falciparum (HB3) proliferation (AID 504318); further: nearly all actives have a fitted effect of over 60% in size; further: potency means the concentration at half of the fitted maximal effect
Outline: as §1

SMILES: CC(C)=CCN1C(=O)[C@@]2(CC(C)=CC[C@@H](COc3ccccc3)O2)c2ccccc21
- Potency [1]: 2690 nM (active)
- Potency [2]: inactive
- Potency [3]: inactive

SMILES: CC(C)=CCC1(CC=C(C)C)C(=O)C(C(=O)c2ccccc2)=C2OC(C)(C)CCC2(CC=C(C)C)C1=O (centres undefined)
- Potency [4]: 3980 nM (active)
- activity change, positive = activation [5]: -69.3% [at 11.4 µM]
- activity change, negative = inhibition [6]: 20.1% [at 11.4 µM]
- activity, negative = inhibition [7]: -5.29% [at 11.4 µM]
- Potency [1]: 1690 nM (active)
- Potency [3]: inactive

SMILES: C=COC[C@H]1CN2[C@H](c3ccc(Br)cc3)[C@H](C)CC[C@H]2C(=O)O1
- Potency [1]: inactive
- Potency [2]: 1900 nM (active)
- Potency [3]: inactive

SMILES: C=CCOCCC=C1c2ccccc2[C@@H](OC)[C@@H]1C
- Potency [1]: 1510 nM (active)
- Potency [2]: inactive
- Potency [3]: inactive

SMILES: COC(=O)c1ccc(CN2C(=O)[C@]3(OCCC=C[C@@H]3C)c3cc(OC)ccc32)cc1
- Potency [1]: inactive
- Potency [2]: inactive
- Potency [3]: inactive

SMILES: C[C@]12C[C@@](C)(C=C1C=Cc1ccc(F)cc1)C(=O)C[C@H]2c1ccc(F)cc1
- Potency [8]: 1690 nM (active)
- Potency [3]: inactive

SMILES: COc1ccc([C@]23Cc4cc(OC)c(OC)cc4[C@H](O2)C2=C(CCCC2=O)O3)cc1
- Potency [1]: 1510 nM (active)
- Potency [2]: inactive
- Potency [3]: inactive

SMILES: C[C@H]1CC[C@H]2C(=O)N(Cc3ccc(Cl)cc3)C[C@@H](O)CN2[C@H]1c1ccc(Br)cc1
- Potency [1]: 1690 nM (active)
- Potency [2]: inactive
- Potency [3]: inactive

SMILES: C=CC[C@](C)(O)c1ccccc1
- Potency [1]: 1510 nM (active)
- Potency [2]: inactive
- Potency [3]: inactive

SMILES: Brc1ccc2c(c1)c1cc(Br)ccc1n2CC1CO1 (centres undefined)
- Potency [1]: 1690 nM (active)
- Potency [2]: inactive
- Potency [3]: inactive

SMILES: CCc1cc2c(nc1CC)CCN(CCC(C)=NO[C@@H](C)c1cn([C@H](CO)Cc3ccccc3)nn1)C2
- Potency [1]: 1690 nM (active)
- Potency [2]: inactive
- Potency [3]: inactive

SMILES: O=C1CCCC2=C1[C@H]1O[C@](CCCCN3C(=O)c4ccccc4C3=O)(Cc3c1ccc1ccccc31)O2
- Potency [1]: 1690 nM (active)
- Potency [2]: inactive
- Potency [3]: inactive

SMILES: COc1ccc([C@]23Cc4cc(C#N)ccc4[C@H](O2)c2c(cc(C)n(Cc4ccccc4)c2=O)O3)cc1
- Potency [1]: 1690 nM (active)
- Potency [2]: inactive
- Potency [3]: inactive

SMILES: COC(=O)C1=C(C)N(Cc2ccccc2)C(=NCc2ccc3c(c2)OCO3)NC1CCc1ccccc1 (centres undefined)
- Potency [1]: inactive
- Potency [2]: inactive
- Potency [3]: inactive

SMILES: COC(=O)C12C[C@@H](C)C3C(C)C(c4ccccc4C31)N2C(=O)C(F)(F)F (some centres undefined)
- Potency [1]: inactive
- Potency [2]: inactive
- Potency [3]: inactive

SMILES: CCN1C(=NCc2cccc(C(F)(F)F)c2)NC(c2ccccc2)C(C(=O)OC)=C1C (centres undefined)
- Potency [8]: inactive
- Potency [3]: inactive

SMILES: Cc1cc2c(c(=O)n1-c1ccccc1)[C@H]1O[C@](c3ccsc3)(Cc3ccccc31)O2
- Potency [1]: 1510 nM (active)
- Potency [2]: inactive
- Potency [3]: inactive

SMILES: C=C[C@@H](C)[C@](C)(O)c1ccccc1
- Potency [1]: 1510 nM (active)
- Potency [2]: inactive
- Potency [3]: inactive

SMILES: N#Cc1ccc2c(c1)C[C@]1(CCCCN3C(=O)c4ccccc4C3=O)Oc3c(c(=O)oc4ccccc34)[C@H]2O1
- Potency [1]: 1510 nM (active)
- Potency [2]: inactive
- Potency [3]: inactive

SMILES: CCCCn1c(C)cc2c(c1=O)[C@H]1O[C@](CCCC)(Cc3cc(C#N)ccc31)O2
- Potency [1]: 1900 nM (active)
- Potency [2]: inactive
- Potency [3]: inactive

SMILES: O=C1c2ccccc2C(=O)N1CCCC[C@]12Cc3ccccc3[C@H](O1)c1c(c3ccccc3oc1=O)O2
- Potency [1]: 1510 nM (active)
- Potency [2]: 1690 nM (active)
- Potency [3]: inactive

SMILES: CCN1C(=NCc2ccc3c(c2)OCO3)NC(c2ccccc2)C(C(=O)OC)=C1C (centres undefined)
- Potency [8]: inactive
- Potency [3]: inactive

SMILES: COC1=C(C(=O)c2ccccc2)C(=O)[C@@]2(CC=C(C)C)C[C@@H]([S+](=O)([O-])c3ccccc3)C(C)(C)[C@@]1(CC=C(C)C)C2=O
- Potency [8]: 1900 nM (active)
- Potency [3]: inactive

SMILES: COC(=O)C1=C[C@H]([C@@H](C)[C@H](OC)c2ccccc2Br)[C@H]2c3ccccc3O[C@@H]12
- Potency [8]: inactive
- Potency [2]: inactive
- Potency [3]: inactive

SMILES: CC(Nc1oc(-c2ccccc2)nc1-c1cccc2ccccc12)c1ccccc1 (centres undefined)
- Potency [8]: inactive
- Potency [2]: inactive
- Potency [3]: inactive

SMILES: CCN1C(=NCCc2c[nH]c3ccccc23)NC(c2cccc(F)c2)C(C(=O)OC)=C1C (centres undefined)
- Potency [8]: inactive
- Potency [2]: inactive
- Potency [3]: inactive

SMILES: COc1ccc([C@]23Cc4ccccc4[C@H](O2)C2=C(CC(C)(C)CC2=O)O3)cc1
- Potency [2]: inactive
- Potency [3]: inactive

SMILES: C[C@H]1C[C@@H](C)O[C@@]2(C1)C(=O)N(Cc1ccc(F)cc1)c1ccccc12
- Potency [8]: inactive
- Potency [2]: inactive
- Potency [3]: inactive

SMILES: C=CCN=C1NC(c2cccc(C(F)(F)F)c2)C(C(=O)OC)=C(C)N1CC (centres undefined)
- Potency [8]: inactive
- Potency [2]: inactive
- Potency [3]: inactive

SMILES: COC(=O)C1=C(C(=O)OC)[C@@H]2N(Cc3ccccc3)c3ccccc3[C@@]23CCC(=O)N(CC2CC2)C3=N1
- Potency [8]: 3290 nM (active)
- Potency [3]: inactive

SMILES: C#CCN1C(=O)[C@]2(OC[C@@H]3Cc4ccccc4[C@@H]3C=C2C)c2ccccc21
- Potency [2]: inactive
- Potency [3]: inactive

From PubChem BioAssay (NCATS)
